# Compounds with a hit are over-represented: about 3.2% of the library has one in this group of screens.
# TRb SRC2 PPI: disrupts binding of human TR beta to SRC2 | P10828 | TRbeta-SRC2 peptide binding, fluorescence polarization; receptor liganded with 1 µM T3 | Potency, µM (highest dose often 106 µM), without a hit: top-dose activity change, negative = inhibition, most hits filed as inhibitors | 280,000 compounds, 0.065% hits | AID 1469;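 note: plate controls were bound peptide for no effect and peptide without receptor for full effect; nearly all actives have a fitted effect of over 50% in size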
#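 Each compound concentration gave % activity, normalized to unbound and bound Texas Red SRC2 controls, from polarization read after 5 hr ambient incubation with T3-loaded human TRb LBD.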
# Tau FP inhib: tau fibrillization inhibition (FP); AID 1468; 280,000 compounds, 0.39% hits; P10636; Potency, µM (titrated, usually from 57.7 µM), for the others: top-dose activity, negative = inhibition, usual class: inhibitors; K18 P301L tau heparin fibrillization, Alexa594 FP, 6 h; note: nearly all actives have a fitted effect of over 55% in size
# Target sequence (P10636 561-689 P618L limits assumed): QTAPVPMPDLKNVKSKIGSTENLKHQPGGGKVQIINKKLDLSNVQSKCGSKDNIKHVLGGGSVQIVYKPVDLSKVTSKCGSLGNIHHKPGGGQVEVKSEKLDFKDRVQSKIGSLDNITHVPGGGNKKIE
#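 Human K18 P301L fragment (15 uM unlabeled plus 0.24 uM Alexa 594-labeled) in 100 mM sodium acetate pH 7 with compound, aggregation induced by 20 uM heparin for 6 hr at 37 C. ThT (30 uM) added for 1 hr, then Alexa 594 FP read.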
# TexasRed fluor: Texas Red fluorescence interference in TRb-SRC2 counter-screen. TRb/SRC2 Texas Red total fluorescence interference. 280,000 compounds, 0.29% hits. Potency, µM (titrated, usually from 106 µM), without a hit: top-dose fluorescence change, negative = quenching; active = well fitted curve in either direction with a large enough effect; inconclusive = small, poorly fitted or top-dose-only effect
#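 Human TRb ligand-binding domain at 0.6 uM with 20 nM Texas Red SRC2 peptide in Tris buffer containing 1 uM T3 and 5% DMSO, incubated with compound 5 h at ambient temperature. Total fluorescence (555/632 nm) calculated as parallel + 2 × perpendicular.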
# GoLoco inh red: blocks human Gai1 binding to RGS12 GoLoco peptide, red readout; Potency, µM (highest dose often 61.6 µM), without a hit: at the highest dose activity, negative = inhibition, actives largely listed as inhibitors; Gai1:RGS12 GoLoco peptide FP, rhodamine, 10 min; 230,000 compounds, 0.44% hits; P63096; active = well fitted inhibition curve with a large enough effect, not every such curve was filed as active; inactive = no such curve, though single readings can be large or run the other way; note: nearly all actives have a fitted effect of over 30% in size
# Target sequence (P63096 whole entry, looked up): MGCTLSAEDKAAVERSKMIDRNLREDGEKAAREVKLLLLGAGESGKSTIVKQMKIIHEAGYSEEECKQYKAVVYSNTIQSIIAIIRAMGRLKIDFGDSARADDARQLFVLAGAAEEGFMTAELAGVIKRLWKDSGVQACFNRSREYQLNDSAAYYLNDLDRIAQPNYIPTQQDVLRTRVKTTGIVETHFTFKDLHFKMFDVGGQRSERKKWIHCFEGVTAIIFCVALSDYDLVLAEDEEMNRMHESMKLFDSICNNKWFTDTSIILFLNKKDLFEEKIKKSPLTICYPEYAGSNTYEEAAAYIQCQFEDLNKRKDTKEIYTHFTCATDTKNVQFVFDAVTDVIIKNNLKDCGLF
# Tau fluor counter: counter-screen for tau fibril formation inhibitors. tau K18 P301L Alexa594 fluorescence, heparin fibrillization. Potency, µM (titrated, usually from 57.7 µM), without a hit: at the highest dose activity change, negative = decrease. 280,000 compounds, 0.93% hits. AID 1463; note: nearly all actives have a fitted effect of over 55% in size
#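 Human tau K18 P301L (15 uM unlabeled, 0.24 uM Alexa 594-labeled) in 100 mM sodium acetate pH 7 with 20 uM heparin, 6 hr at 37 C. ThT 30 uM added, 1 hr ambient; Alexa 594 FP and total fluorescence read at 555/632 nm.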
# Tau ThT inhib: tau fibrillization inhibition (ThT binding) | recombinant tau K18 P301L, heparin-induced fibrillization, ThT fluorescence | Potency, µM (doses to about 57.4 µM), for inactives: top-dose activity, negative = inhibition, actives largely listed as inhibitors | 270,000 compounds, 2.1% hits; note: nearly all actives have a fitted effect of over 55% in size
#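 Fibril formation assay: tau K18 P301L at 15 uM with trace Alexa 594 label, heparin inducer 20 uM, pH 7 sodium acetate buffer, 37 C for 6 hr; endpoint ThT signal.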
# * marks the source's active call; other numbers are inactive results; u = inconclusive; x = no result given; ! = not active in a repeat; [ ] = dose if it differs, or a comment. Unless noted, calls come from the whole dose curve; as a rule, active = well fitted curve in the direction sought with a large enough effect; inconclusive = small, poorly fitted or top-dose-only effect, or another doubt; inactive = no such curve, though single readings can be large; an effect the other way counts as inactive or inconclusive. Unless noted, % is set by controls: 0 for no effect and ±100 for the full control effect; potency is the fitted concentration of half-maximal effect.
SMILES,TRb SRC2 PPI,Tau FP inhib,TexasRed fluor,GoLoco inh red,Tau fluor counter,Tau ThT inhib
Nc1nc(-c2ccccc2)c(N=Nc2cccc3ccccc23)s1,8%,18µM*,-6%,4%,3.2µM*[quencher],2.8µM*
CCc1ccc(OCC(=O)Nc2cc(-c3nc4cc(C)ccc4o3)ccc2C)cc1,9%,-7%,-18%,x,-3%,-2%
N#Cc1cccc(-c2cc(NCc3cccs3)ncn2)c1,-5%,0%,-5%,3%,-6%,0%
O=C(Nc1nc(-c2cccnc2)cs1)c1cccc([N+](=O)[O-])c1,4%,4%,2%,2%,-7%,-7%
C/C(=N/NC(=O)c1cc2ccccc2cc1O)C1C(=O)c2ccccc2C1=O,20%,-1%,40µM*[quencher],12%,14µM*[quencher],2.5µM*
Cc1cccc(Cn2cc(C(=O)Nc3ccc(F)c(C(F)(F)F)c3)ccc2=O)c1,-3%,25µM*,1%,x,u,20%
O=C(N/N=C/C(Cl)=C/c1ccc([N+](=O)[O-])cc1)C(=O)Nc1cccc(C(=O)O)c1,-1%,-7%,-5%,5%,u,3.5µM*
COc1ccc2[nH]cc(CCNc3nc(-c4ccc(N(C)C)cc4)nc4ccccc34)c2c1,x,x,x,6%,x,x
CC1=CC(=O)C=C(C)C1=NOC(=O)/C=C\c1ccccc1,2%,u,-2%,11%,-17%,16µM*
COC(=O)c1sc(=S)sc1C(=O)OC,-1%,u,-4%,3%,-19%,3.2µM*
COc1ccc(Cn2c(SCc3ccc(C(=O)NC4CCCC4)cc3)nc3cccnc32)cc1,-1%,1%,4%,x,0%,1%
COc1ccc(-c2cc(C(=O)NCc3cccs3)no2)cc1,5%,6%,-1%,4%,0%,-6%
CCN(c1ccccc1)S(=O)(=O)c1cc(Br)cc2c1N(C(=O)C1CC1)CC2,1%,-9%,-1%,x,-22%,-6%
CC(C)(C)c1ccc(C(=O)Nc2ccc(N3CCOCC3)cc2)cc1,1%,-12%,-5%,-2%,u,4.5µM*
CC(C)C[C@@H](CC(=O)N[C@@H](CCC(=O)O)CC(=O)O)NC(=O)[C@@H]1CNCC[C@H]1NC(=O)C[C@H](CCCN)NC(=O)C[C@H](Cc1c[nH]c2ccccc12)NC(=O)[C@@H]1CCCC[C@H]1N,-7%,7%,-2%,4%,0%,-5%
O=C(/C(=C/O)N=Nc1ccccc1)c1cccs1,5%,5%,-5%,3%,-14%,28µM*
COc1cc(/C=C2\SC(N3CCc4ccccc4C3)=NC2=O)cc(OC)c1OC,-6%,2%,u,8%,-1%,u
COc1ccc(NC(=O)C(C)n2nnc3sc(-c4ccccc4)cc3c2=O)cc1Cl (configuration not stated),-4%,u,0%,x,u,14µM*
Nc1ccccc1S(=O)(=O)Nc1cccc2cccnc12,-6%,x,2%,x,x,x
COC(=O)CCC(=O)OC1(C)C(=O)C2=CN(CC(C)C)C(c3ccc(OC)cc3)=CC2=C(Br)C1=O (configuration not stated),0%[11.2 µM],8.9µM*!,-2%[11.2 µM],16%[14.2 µM],-7%[11.6 µM],10µM*!
CCC(C)C(=O)Nc1nc(C)c(-c2csc(Nc3cc(Cl)ccc3OC)n2)s1 (configuration not stated),-3%,7%,10%,21%,13µM*[quencher],u
Cc1ccc(NC(=O)/C(C#N)=C/c2cc(C)n(-c3ccc(F)cc3)c2C)cc1C,-3%,-4%,2%,x,1%,-2%
CC(=O)Nc1cccc(-c2nnc(SCC(=O)c3cc([N+](=O)[O-])ccc3Br)o2)c1,11%,-19%,-13%,x,14µM*[quencher],u
Cc1ccc2c(c1)N=C(c1ccccc1)CC(C(Cl)Cl)=N2,3%,u,-1%,1%,u,16µM*
COc1cccc2nc3cc(C)c(C)cc3nc12,3%,u,-9%,2%,-27%,22µM*
COc1ccc(NC(=O)c2c(N)no[n+]2[O-])cc1,-3%,-6%,-4%,1%,-10%,-13%

# Compound activity (PubChem)
